Among the data in the supplement of paper PMC10849652 are log2 fold change values, retold here.

Of roughly 7,900 targets only a part is listed; those with a hit were picked by preference. About 0.6% of all pairs of compound and target were hits. A number with no mark means an inactive call.

UniProt Q9H0C8, sequence (Q9H0C8 whole entry, looked up): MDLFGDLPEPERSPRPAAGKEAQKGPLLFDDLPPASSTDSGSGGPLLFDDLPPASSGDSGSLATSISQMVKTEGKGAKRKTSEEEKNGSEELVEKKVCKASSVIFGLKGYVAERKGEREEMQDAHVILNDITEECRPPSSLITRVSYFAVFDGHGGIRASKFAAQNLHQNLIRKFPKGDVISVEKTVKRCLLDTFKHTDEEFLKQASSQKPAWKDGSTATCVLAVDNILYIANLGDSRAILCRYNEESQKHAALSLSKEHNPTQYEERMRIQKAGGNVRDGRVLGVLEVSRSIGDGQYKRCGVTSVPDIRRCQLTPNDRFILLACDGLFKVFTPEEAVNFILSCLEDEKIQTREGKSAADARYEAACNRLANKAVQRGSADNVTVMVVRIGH
UniProt P32019, sequence (P32019 whole entry, looked up): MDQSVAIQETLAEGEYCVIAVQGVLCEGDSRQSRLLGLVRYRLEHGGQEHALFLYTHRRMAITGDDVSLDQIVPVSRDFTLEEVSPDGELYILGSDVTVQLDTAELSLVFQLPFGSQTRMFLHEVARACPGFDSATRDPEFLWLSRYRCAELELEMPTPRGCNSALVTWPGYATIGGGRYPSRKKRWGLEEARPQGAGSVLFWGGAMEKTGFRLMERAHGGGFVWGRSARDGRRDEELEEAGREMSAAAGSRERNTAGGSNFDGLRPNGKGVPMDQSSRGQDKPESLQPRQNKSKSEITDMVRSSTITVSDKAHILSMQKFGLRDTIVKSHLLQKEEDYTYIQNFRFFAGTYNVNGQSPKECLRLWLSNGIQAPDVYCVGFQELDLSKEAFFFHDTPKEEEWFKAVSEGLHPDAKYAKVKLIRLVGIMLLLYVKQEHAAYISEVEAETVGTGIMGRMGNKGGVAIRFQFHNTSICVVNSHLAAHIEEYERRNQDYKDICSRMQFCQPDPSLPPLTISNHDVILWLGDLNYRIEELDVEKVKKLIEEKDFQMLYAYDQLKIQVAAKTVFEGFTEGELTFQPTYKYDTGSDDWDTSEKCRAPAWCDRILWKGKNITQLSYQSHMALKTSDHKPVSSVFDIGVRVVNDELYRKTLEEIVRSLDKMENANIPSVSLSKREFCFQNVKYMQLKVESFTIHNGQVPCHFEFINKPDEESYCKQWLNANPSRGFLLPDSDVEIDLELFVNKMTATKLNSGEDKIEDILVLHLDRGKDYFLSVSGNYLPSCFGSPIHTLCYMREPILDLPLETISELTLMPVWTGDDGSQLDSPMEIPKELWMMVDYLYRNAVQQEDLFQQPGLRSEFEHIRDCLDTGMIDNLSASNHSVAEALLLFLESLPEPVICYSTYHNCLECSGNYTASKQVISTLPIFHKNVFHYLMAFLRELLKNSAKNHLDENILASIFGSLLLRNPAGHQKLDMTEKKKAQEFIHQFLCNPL
UniProt Q9Y496, sequence (Q9Y496 whole entry, looked up): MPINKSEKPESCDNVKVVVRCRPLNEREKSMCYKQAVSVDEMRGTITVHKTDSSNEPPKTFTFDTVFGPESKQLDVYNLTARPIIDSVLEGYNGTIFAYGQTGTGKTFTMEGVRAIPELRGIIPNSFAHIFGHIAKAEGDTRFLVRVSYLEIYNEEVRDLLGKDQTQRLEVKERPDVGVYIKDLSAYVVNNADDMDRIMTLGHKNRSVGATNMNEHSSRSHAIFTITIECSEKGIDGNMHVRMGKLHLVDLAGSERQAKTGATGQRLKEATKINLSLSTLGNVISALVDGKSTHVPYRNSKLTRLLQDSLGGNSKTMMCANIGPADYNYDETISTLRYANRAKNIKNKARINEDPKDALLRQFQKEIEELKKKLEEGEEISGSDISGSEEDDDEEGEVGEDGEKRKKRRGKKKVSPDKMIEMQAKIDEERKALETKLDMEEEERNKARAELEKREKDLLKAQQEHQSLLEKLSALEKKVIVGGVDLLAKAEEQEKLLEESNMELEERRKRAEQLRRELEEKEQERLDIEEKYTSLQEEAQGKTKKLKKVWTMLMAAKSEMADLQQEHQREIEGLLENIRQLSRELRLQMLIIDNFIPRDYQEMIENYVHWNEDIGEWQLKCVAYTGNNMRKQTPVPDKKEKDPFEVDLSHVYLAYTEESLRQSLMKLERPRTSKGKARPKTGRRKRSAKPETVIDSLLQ
UniProt Q8N108, sequence (Q8N108 whole entry, looked up): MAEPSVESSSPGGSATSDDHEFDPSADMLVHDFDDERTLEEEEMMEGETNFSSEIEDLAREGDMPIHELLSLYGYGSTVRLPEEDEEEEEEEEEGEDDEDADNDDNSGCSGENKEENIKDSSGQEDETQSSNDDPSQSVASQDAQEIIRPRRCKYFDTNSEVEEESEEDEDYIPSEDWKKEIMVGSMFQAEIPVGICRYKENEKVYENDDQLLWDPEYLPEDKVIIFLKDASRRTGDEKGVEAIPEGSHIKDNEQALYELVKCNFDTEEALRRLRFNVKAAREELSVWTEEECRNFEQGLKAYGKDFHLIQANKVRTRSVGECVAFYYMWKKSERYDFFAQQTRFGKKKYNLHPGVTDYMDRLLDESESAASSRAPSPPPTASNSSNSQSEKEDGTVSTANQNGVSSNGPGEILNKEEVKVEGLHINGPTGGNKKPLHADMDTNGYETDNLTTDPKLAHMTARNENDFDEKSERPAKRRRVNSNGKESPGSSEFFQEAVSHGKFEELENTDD
UniProt Q16891, sequence (Q16891 whole entry, looked up): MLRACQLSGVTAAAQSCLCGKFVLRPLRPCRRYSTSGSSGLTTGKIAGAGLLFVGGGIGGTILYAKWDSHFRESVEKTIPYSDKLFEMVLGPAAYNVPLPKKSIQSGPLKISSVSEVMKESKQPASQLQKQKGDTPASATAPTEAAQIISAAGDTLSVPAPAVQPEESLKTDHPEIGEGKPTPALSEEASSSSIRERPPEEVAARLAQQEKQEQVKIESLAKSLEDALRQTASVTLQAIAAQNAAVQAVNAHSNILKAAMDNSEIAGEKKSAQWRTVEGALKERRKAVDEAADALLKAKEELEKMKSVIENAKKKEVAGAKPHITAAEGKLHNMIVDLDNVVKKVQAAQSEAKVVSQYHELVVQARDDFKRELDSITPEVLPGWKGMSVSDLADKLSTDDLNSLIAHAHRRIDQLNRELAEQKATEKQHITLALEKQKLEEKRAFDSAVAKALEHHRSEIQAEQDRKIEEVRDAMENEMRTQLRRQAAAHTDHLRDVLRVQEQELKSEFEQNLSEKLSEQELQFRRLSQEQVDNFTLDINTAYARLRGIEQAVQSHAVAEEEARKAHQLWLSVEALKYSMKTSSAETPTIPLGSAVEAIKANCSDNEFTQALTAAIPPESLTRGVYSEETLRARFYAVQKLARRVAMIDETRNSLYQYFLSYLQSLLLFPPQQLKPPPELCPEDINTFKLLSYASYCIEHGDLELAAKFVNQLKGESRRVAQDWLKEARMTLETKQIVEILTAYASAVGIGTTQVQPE
UniProt Q96QZ7, sequence (Q96QZ7 whole entry, looked up): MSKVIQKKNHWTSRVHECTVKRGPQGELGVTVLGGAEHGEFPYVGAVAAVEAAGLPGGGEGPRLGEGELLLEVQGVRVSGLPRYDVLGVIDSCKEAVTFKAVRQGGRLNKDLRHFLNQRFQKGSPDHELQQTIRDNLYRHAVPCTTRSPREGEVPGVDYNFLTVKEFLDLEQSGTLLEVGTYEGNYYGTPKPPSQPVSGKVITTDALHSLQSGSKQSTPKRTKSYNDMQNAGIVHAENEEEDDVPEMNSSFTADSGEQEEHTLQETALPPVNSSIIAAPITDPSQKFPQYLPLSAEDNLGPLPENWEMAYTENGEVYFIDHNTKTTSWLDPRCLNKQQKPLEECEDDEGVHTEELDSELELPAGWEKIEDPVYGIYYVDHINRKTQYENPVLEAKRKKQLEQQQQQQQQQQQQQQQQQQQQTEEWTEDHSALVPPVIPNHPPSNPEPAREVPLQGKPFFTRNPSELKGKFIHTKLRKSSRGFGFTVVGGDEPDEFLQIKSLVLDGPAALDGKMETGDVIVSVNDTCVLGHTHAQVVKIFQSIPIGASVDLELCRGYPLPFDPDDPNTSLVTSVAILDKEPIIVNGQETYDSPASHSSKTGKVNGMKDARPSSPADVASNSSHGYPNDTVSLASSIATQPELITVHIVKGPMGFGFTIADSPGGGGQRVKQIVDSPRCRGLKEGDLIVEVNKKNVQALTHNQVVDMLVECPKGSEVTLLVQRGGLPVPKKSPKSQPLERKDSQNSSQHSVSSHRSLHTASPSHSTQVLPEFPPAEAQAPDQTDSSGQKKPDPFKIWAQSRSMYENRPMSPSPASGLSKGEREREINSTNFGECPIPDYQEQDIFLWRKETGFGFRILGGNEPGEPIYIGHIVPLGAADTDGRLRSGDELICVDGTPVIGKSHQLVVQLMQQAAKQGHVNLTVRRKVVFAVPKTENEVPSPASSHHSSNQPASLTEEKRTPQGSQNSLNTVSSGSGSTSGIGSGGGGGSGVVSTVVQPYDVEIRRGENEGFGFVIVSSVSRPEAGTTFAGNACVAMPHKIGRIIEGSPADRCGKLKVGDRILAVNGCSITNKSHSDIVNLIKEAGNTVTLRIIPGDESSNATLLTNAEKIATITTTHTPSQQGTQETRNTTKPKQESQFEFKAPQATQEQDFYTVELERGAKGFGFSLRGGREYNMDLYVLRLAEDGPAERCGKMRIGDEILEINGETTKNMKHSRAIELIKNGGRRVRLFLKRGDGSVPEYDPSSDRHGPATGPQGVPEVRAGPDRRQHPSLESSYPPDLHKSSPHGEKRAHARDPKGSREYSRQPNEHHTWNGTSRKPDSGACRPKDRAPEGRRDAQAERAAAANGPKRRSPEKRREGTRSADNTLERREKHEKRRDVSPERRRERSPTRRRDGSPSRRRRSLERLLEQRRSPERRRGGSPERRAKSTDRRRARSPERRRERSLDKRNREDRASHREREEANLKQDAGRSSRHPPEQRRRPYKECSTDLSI
UniProt Q8WV07, sequence (Q8WV07 whole entry, looked up): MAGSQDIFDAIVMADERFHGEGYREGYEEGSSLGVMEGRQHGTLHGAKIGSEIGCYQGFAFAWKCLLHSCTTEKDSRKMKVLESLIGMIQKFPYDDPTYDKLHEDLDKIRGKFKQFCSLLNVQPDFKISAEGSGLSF

Compound in this experiment: CC(=O)c1cnc2ccc(-c3cc(Cl)c(O)c(Cl)c3)nc2c1N[C@H]1CC[C@H](CN(C)C)CC1
Description: log2 fold change, soluble protein after heating vs DMSO (PISA); higher = thermal stabilisation; K562 cells, 10 uM, 30 min; active = over 0.2 and 3.5 SD of the protein, either way, in both replicates (recomputed). The procedure, abridged: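 Aliquots of K562 cells (2×10^6 cells/mL) treated with 10 μM compound for 30 min were heated for 3 min over 48°C-58°C. After pooling and extraction in PBS with 0.5% NP-40 at 4°C, soluble protein from a 21,000xg, 90 min spin was quantified by TMTpro 16plex LC-MS/MS with channel sums equalised. Thermal stability is expressed against control samples, from duplicates, as a log2 fold change.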
With KPNA6 (UniProt O60684), the log2 fold change was -0.04.
With KDM3B (UniProt Q7LBC6), the log2 fold change was -0.023.
For LMBRD2 (UniProt Q68DH5), the log2 fold change is 0.034.
With ME2 (UniProt P23368) the figure was 0.213; with ILKAP (UniProt Q9H0C8), -0.055.
MFN2 (UniProt O95140): the log2 fold change was -0.055.
In the case of INPP5B (UniProt P32019), the log2 fold change is -0.013.
In the case of LARP1 (UniProt Q6PKG0) it was -0.059.
With MIER1 isoform 12 (UniProt Q8N108) the figure was -0.035; with L2HGDH (UniProt Q9H9P8), -0.065.
Take KRAS isoform 2 (UniProt P01116): the log2 fold change is -0.07.
With LTO1 (UniProt Q8WV07) the figure was 0.061; with MFN1 (UniProt Q8IWA4), -0.047; with IKZF1 (UniProt Q13422), -0.069.
For the target MAP3K7 (UniProt O43318), the log2 fold change is -0.075.
In the case of KIF3A (UniProt Q9Y496) it was 0.034.
Take IMMT isoform 4 (UniProt Q16891): the log2 fold change is -0.015.
Take LDLR (UniProt P01130): the log2 fold change is -0.106.
LMNA (UniProt P02545): the log2 fold change was -0.18.
Take MAGI1 (UniProt Q96QZ7): the log2 fold change was -0.071.
For the target MAP3K4 isoform 2 (UniProt Q9Y6R4), the log2 fold change was 0.198.
As for IWS1 (UniProt Q96ST2), the log2 fold change is 0.492 (active).
In the case of INTS5 (UniProt Q6P9B9), the log2 fold change was 0.529.
